This is part of a sample that, as a whole, favours compounds with a hit. Of some 79,000 tested, about 15% had one in any assay. Active and inactive are the calls of the source. Cut-off read from the data, not from the text of the source: active = growth inhibition above about 70%; inactive = the rest.
How the values were obtained:
[1] = NCI Yeast Anticancer Drug Screen. Data for the rad52 strain (AID 147);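 note: 0% = growth of vehicle-treated control cultures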; conditions: S. cerevisiae rad52 mutant growth inhibition, stronger effect = higher value
Procedure, shortened: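 The repair-mutant yeast strain was incubated with compounds, then growth was read and inhibition derived relative to vehicle.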

[2] = NCI Yeast Anticancer Drug Screen. Data for the wt1 strain (AID 149);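 note: 0% = growth of vehicle-treated wt1 cultures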; conditions: S. cerevisiae wt1 strain (SPY 50644) growth inhibition, stronger effect = higher value
Procedure, shortened: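 Yeast wt1 strain exposed to compounds; growth inhibition measured relative to vehicle-treated controls.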

[3] = NCI Yeast Anticancer Drug Screen. Data for the rad50EPP+ strain (AID 151);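 note: 0% = growth of vehicle-treated control cultures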; conditions: S. cerevisiae rad50 mutant strain, stronger effect = higher value
Procedure, shortened: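 Vehicle-normalised growth inhibition; rad50EPP+ yeast strain, altered in DNA damage repair, compound-treated.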

[4] = NCI Yeast Anticancer Drug Screen. Data for the mgt1 strain (AID 153); conditions: S. cerevisiae mgt1 mutant growth inhibition, stronger effect = higher value
Procedure, shortened: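 Vehicle-normalized growth inhibition is determined in mgt1 yeast, a strain selected for a defined alteration in DNA repair or cell cycle control.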

[5] = NCI Yeast Anticancer Drug Screen. Data for the mec2-1 strain (AID 157); conditions: S. cerevisiae mec2-1 strain, stronger effect = higher value
Procedure, shortened: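 Mutant yeast (mec2-1) grown with compound; growth inhibition relative to vehicle control reported.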

[6] = NCI Yeast Anticancer Drug Screen. Data for the rad14 strain (AID 159);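 note: 0% = growth of vehicle-treated control cultures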; conditions: S. cerevisiae rad14 strain growth inhibition, stronger effect = higher value
Procedure, shortened: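 Yeast cells carrying a defined DNA-repair defect were exposed to compounds, and growth inhibition was calculated relative to vehicle-treated control cultures.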

[7] = NCI Yeast Anticancer Drug Screen. Data for the sgs1 mgt1 strain (AID 161);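 note: 0% = growth of cultures given vehicle only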; conditions: S. cerevisiae sgs1 mgt1 strain, stronger effect = higher value
Procedure, shortened: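 Yeast cells carrying a defined DNA-repair defect were exposed to test compounds. Growth inhibition was measured relative to vehicle-treated controls.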

[8] = NCI Yeast Anticancer Drug Screen. Data for the CLN2oe strain (AID 163);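 note: 0% = growth of vehicle-only control cultures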; conditions: S. cerevisiae CLN2oe strain, stronger effect = higher value
Procedure, shortened: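 Compounds are applied to yeast harbouring a defined cell-cycle control change; reduced growth compared with vehicle-treated controls gives the value.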

[9] = NCI Yeast Anticancer Drug Screen. Data for the cln2 rad14 strain (AID 165);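 note: 0% = growth equal to vehicle treated cultures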; conditions: S. cerevisiae cln2 rad14 strain, stronger effect = higher value
Procedure, shortened: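 Readout is yeast growth inhibition versus vehicle-treated controls, using a strain with cln2 and rad14 alterations exposed to compound.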

[10] = NCI Yeast Anticancer Drug Screen. Data for the bub3 strain (AID 167); conditions: S. cerevisiae bub3 mutant strain, stronger effect = higher value
Procedure, shortened: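 Compounds were applied to a genetically altered yeast strain carrying a cell-cycle control defect. Growth inhibition was scored against vehicle-treated controls.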

[11] = NCI Yeast Anticancer Drug Screen. Data for the wt2 strain (AID 169);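 note: 0% = growth of vehicle-treated yeast cultures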; conditions: S. cerevisiae wt2 strain growth inhibition, stronger effect = higher value
Procedure, shortened: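 Against vehicle-treated controls, the growth of yeast exposed to each compound was compared, and the inhibition was recorded.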

[12] = NCI Yeast Anticancer Drug Screen. Data for the mlh1 strain (AID 171);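 note: 0% = growth of vehicle-treated control cultures of the same strain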; conditions: S. cerevisiae mlh1 strain growth inhibition, stronger effect = higher value
Procedure, shortened: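 Measured: yeast growth. Reference: vehicle-treated controls. Organism: strain with a defined alteration affecting DNA damage repair or cell cycle control, treated with compound.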

[13] = NCI Yeast Anticancer Drug Screen. Data for the sgs1 strain (AID 173);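 note: 0% = growth of vehicle-only control cultures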; conditions: S. cerevisiae sgs1 mutant, stronger effect = higher value
Procedure, shortened: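 Each compound was added to cultures of the altered yeast strain. Growth was recorded, and inhibition was derived by comparison with vehicle controls.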

[14] = NCI Yeast Anticancer Drug Screen. Data for the mlh1 rad18 strain (AID 175); conditions: S. cerevisiae mlh1 rad18 strain growth inhibition, stronger effect = higher value
Procedure, shortened: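 Genetically defined yeast (DNA repair-deficient) exposed to compounds; growth inhibition determined relative to vehicle.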

[15] = NCI Yeast Anticancer Drug Screen. Data for the rad18 strain (AID 177); conditions: S. cerevisiae rad18 mutant growth inhibition, stronger effect = higher value
Procedure, shortened: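 Vehicle-treated cultures served as the baseline for scoring compound-induced growth inhibition in DNA-repair-mutant yeast.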

[16] = NCI Yeast Anticancer Drug Screen. Data for the rad50 strain (AID 155);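 note: 0% = growth of vehicle-only cultures of the same strain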; conditions: S. cerevisiae rad50 strain growth inhibition, stronger effect = higher value
Procedure, shortened: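 Yeast carrying a defined DNA repair defect were exposed to test compounds, and growth was compared with vehicle-treated controls to give percent inhibition.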

[17] = at 5.0 µM (retest, dose inferred, filed as 0.5)
[18] = at 50.0 µM (retest, dose inferred, filed as 5.0)

Measured: growth inhibition

CCCCCCCCCCC(=O)Cl
active: [2]; at 100.0 µM 85% | [4]; at 100.0 µM 85% | [5]; [17] 100% | [5]; [18] 98% | [5]; at 100.0 µM 83% | [6]; at 100.0 µM 88% | [8]; at 100.0 µM 77% | [11]; at 100.0 µM 82% | [12]; at 100.0 µM 82% | [13]; at 100.0 µM 90% | [14]; [17] 100% | [14]; [18] 99% | [15]; at 100.0 µM 89%
inactive: [1]; at 1.2 µM 13% | [1]; at 3.7 µM 13% | [1]; at 11.0 µM 12% | [1]; at 33.0 µM 9% | [1]; at 100.0 µM 31% | [2]; at 1.2 µM 9% | [2]; at 3.7 µM -2% | [2]; at 11.0 µM -5% | [2]; at 33.0 µM -5% | [3]; at 1.2 µM 18% | [3]; at 3.7 µM 22% | [3]; at 11.0 µM 25% | [3]; at 33.0 µM 40% | [3]; at 100.0 µM 46% | [4]; at 1.2 µM -21% | [4]; at 3.7 µM -25% | [4]; at 11.0 µM -28% | [4]; at 33.0 µM -32% | [5]; at 1.2 µM -1% | [5]; at 3.7 µM 7% | [5]; at 11.0 µM -9% | [5]; at 33.0 µM -23% | [5]; at 50.0 µM 7.75% | [6]; at 1.2 µM -1% | [6]; at 3.7 µM -2% | [6]; at 11.0 µM -8% | [6]; at 33.0 µM 39% | [7]; [17] -18% | [7]; [18] 36% | [7]; at 50.0 µM 56.9% | [8]; at 1.2 µM -4% | [8]; at 3.7 µM -9% | [8]; at 11.0 µM -25% | [8]; at 33.0 µM -18% | [9]; [17] 36% | [9]; [18] 58% | [9]; at 50.0 µM 31.9% | [10]; at 1.2 µM -9% | [10]; at 3.7 µM -4% | [10]; [17] 16% | [10]; at 11.0 µM -34% | [10]; at 33.0 µM -33% | [10]; [18] 64% | [10]; at 50.0 µM 12.1% | [10]; at 100.0 µM 54% | [11]; at 1.2 µM 5% | [11]; at 3.7 µM 1% | [11]; at 11.0 µM -4% | [11]; at 33.0 µM -2% | [12]; at 1.2 µM 14% | [12]; at 3.7 µM 7% | [12]; at 11.0 µM 5% | [12]; at 33.0 µM 2% | [13]; at 1.2 µM 18% | [13]; at 3.7 µM 14% | [13]; at 11.0 µM 15% | [13]; at 33.0 µM 25% | [14]; at 50.0 µM -13.4% | [15]; at 1.2 µM 25% | [15]; at 3.7 µM 21% | [15]; at 11.0 µM 15% | [15]; at 33.0 µM 9%

Cn1ccnc1Oc1ccc(Cl)cc1
inactive: [1]; at 1.2 µM -7% | [1]; at 3.7 µM -11% | [1]; at 11.0 µM 7% | [1]; at 33.0 µM 61% | [2]; at 1.2 µM 1% | [2]; at 3.7 µM 5% | [2]; at 11.0 µM 22% | [2]; at 33.0 µM 50% | [3]; at 1.2 µM -5% | [3]; at 3.7 µM -22% | [3]; at 11.0 µM 0% | [3]; at 33.0 µM 30% | [3]; at 100.0 µM 37% | [4]; at 1.2 µM -4% | [4]; at 3.7 µM -5% | [4]; at 11.0 µM 0% | [4]; at 33.0 µM 15% | [16]; at 1.2 µM -9% | [16]; at 3.7 µM -9% | [16]; [17] -121% | [16]; at 11.0 µM 3% | [6]; at 1.2 µM -5% | [6]; at 3.7 µM 4%
active: [1]; at 100.0 µM 97% | [2]; at 100.0 µM 97% | [4]; at 100.0 µM 98% | [16]; at 33.0 µM 76% | [16]; [18] 83% | [16]; at 50.0 µM 81.2% | [16]; at 100.0 µM 97%

Source: PubChem BioAssay (NCI)
